Here are results for 8 compounds from PubChem BioAssay (NCATS).

Test [1] deals with Zika virus NS2B-NS3 protease. As to the kind of experiment: Primary screen GU AMC qHTS for Zika virus inhibitors (AID 1347154).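 Also: 0% = no-inhibitor control and -100% = no-enzyme control; nearly all actives have a fitted effect of over 70% in size.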 The procedure, abridged:
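Unlinked Zika NS2B hydrophilic domain/NS3 protease domain noncovalent complex (25 nM final) in 10 mM Tris-HCl pH 8.0, 0.01% Tween 20, with AMC peptide substrate. Fluorescence (ex 340, em 450 nm) change over 15 min, room temperature; percent inhibition fitted to 4-parameter Hill equation.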
(In general: qHTS replaces the single test concentration by a dilution series.)

A short description of test [2]: Primary qHTS for small molecule stabilizers of the endoplasmic reticulum resident proteome: Secreted ER Calcium Modulated Protein (SERCaMP) assay (AID 1508630). Also: % is scaled to controls: 0 for no effect and ±100 for the full control effect. In a few lines:
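GLuc-SERCaMP-expressing SH-SY5Y cells, pretreated 16 h with compound, are challenged with thapsigargin to empty ER calcium stores; after 4 h, coelenterazine is added directly to the medium and luminescence is imaged.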

In test [3] the target is Glucocorticoid receptor (Homo sapiens) (UniProt P04150). In words: GR-GFP Redistribution (AID 450;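 active = compounds whose dose series gives a full or clear partial fitted curve of increased nuclear translocation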; also: potency is read from the fitted curve at half-maximal effect). The conditions noted are these: U2OS GR-GFP nuclear translocation, laser cytometry, 2 h.
Test [4] has the same target. In words: GR-EFC Redistribution (AID 451; calls by dose curve; also: potency is read from the fitted curve at half-maximal effect). The conditions noted are these: CHO-K1 GR-EFC translocation, beta-gal luminescence, 2 h. In a few lines:
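CHO-K1 cells stably expressing nuclear-localized β-gal enzyme acceptor and GR fused C-terminally to the enzyme donor fragment; ligand-driven nuclear translocation restores β-gal by complementation. Compounds titrated up to 46 uM final, 2 h at 37 °C; luminescence read.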

Test [5] has as its target Mitogen-activated protein kinase 10 (Mus musculus) (UniProt Q61831). In words: JNK3 AlphaScreen Assay (AID 530; active = well fitted curve in either direction with a large enough effect, not every such curve was filed as active;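 also: kinase came from lysate of stimulated human HepG2 cells; signal reports phosphorylation of biotinylated GST-cJun 1-79 at Ser73 with 10 µM ATP; % is scaled to controls: 0 for no effect and ±100 for the full control effect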). The procedure, abridged:
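Inhibitors reduce antibody binding to phosphorylated biotin-cJun, lowering AlphaScreen luminescence. Lysates from HepG2 cells pre-activated by IL-1beta plus TNF-alpha supplied JNK3; compounds were titrated.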
A general note: In Alpha technology, singlet oxygen from a donor bead excites a nearby acceptor bead.

Test [6] concerns the target Cytochrome P450 3A4 (Homo sapiens) (UniProt P08684). As to the kind of experiment: qHTS Assay for Activators of Cytochrome P450 3A4 (AID 885). Also: nearly all actives have a fitted effect of over 65% in size. Also: potency is read from the fitted curve at half-maximal effect. In a few lines: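 Human CYP3A4 (20 nM) with Luciferin-PPXE at 25 uM (its KM) in 200 mM KPO4; 10 min compound preincubation, then NADPH regeneration and 60 min reaction at RT. Luciferin read by luminescence; normalized to 57 uM ketoconazole full inhibition.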

A short description of test [7]: qHTS Assay for Lipid Storage Modulators (AID 1519; calls by dose curve). The conditions noted are these: Drosophila S3 cells, BODIPY lipid droplet/cell ratio, laser cytometry, cells loaded with oleic acid; for activity change, negative = inhibition: at 57.5 µM (top of the series). In a few lines:
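Cells seeded at 5,000 per well were treated with compounds over a concentration series and loaded with oleic acid (400 uM, as added). Lipid droplet fluorescence (488 nm excitation, 500-530 nm channel) was read by laser-scanning cytometry and normalized to 20 uM Triacsin C.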

For test [8], the target named is DNA dC->dU-editing enzyme APOBEC-3G (Homo sapiens) (UniProt Q9HC16). In words: qHTS for inhibitors of Vif-A3G interactions: Validation (AID 588379). Also: 0% is about no effect. In a few lines:
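HeLa cells stably expressing Vif and A3G-eYFP, 700 cells/well, incubated overnight at 37 deg C, then exposed to compound overnight at 37 deg C. Inhibition of Vif-mediated degradation read as increased yellow fluorescence (Ex 488/Em 500-530) by laser-scanning cytometry.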

Test [9] deals with Ubiquitin carboxyl-terminal hydrolase 1 (Homo sapiens) (UniProt O94782). As to the kind of experiment: Inhibitors of USP1/UAF1: Pilot qHTS (AID 504865).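 Also: rhodamine fluorescence freed from ubiquitin-rhodamine substrate followed over time; top concentration of the series differs between compounds; % is scaled to controls: 0 for no effect and ±100 for the full control effect; nearly all actives have a fitted effect of over 35% in size.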 In a few lines:
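1nM USP1/UAF1 + cpd, 15 min RT; start w/ Ub-Rho 150nM final; kinetic FL 480/540 nm, 6 reads q60 s. Buffer 50mM HEPES pH 7.8, 0.5mM EDTA, 1mM TCEP, 0.01% Tween-20, 0.1 mg/ml BSA.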

Test [10] has as its target 3',5'-cyclic-AMP phosphodiesterase 4B (Homo sapiens) (UniProt Q07343). As to the kind of experiment: qHTS Assay for Inhibitors of PDE-IV (AID 607; active = well fitted activation curve with a large enough effect in the main read-out, with a control signal flat, not every such curve was filed as active; also: % of control where 0% means no effect). The procedure, abridged: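 HEK293 ACTOne cells with CNG channel (1000/well), endogenous PDE4; membrane potential dye, compounds up to 22.9 uM final. Fluorescence Ex 535/Em 590; RO 20-1724 (100 uM final) as reference.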
Test [11] is described as follows: AP1 Signaling Pathway (AID 357; active = well fitted curve in either direction with a large enough effect, not every such curve was filed as active;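 also: ME-180 reporter cells stimulated with EGF at its EC50 level; % is scaled to controls: 0 for no effect and ±100 for the full control effect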). The following applies: ME-180 AP-1-bla reporter, EGF-induced, beta-lactamase ratio, 5 h; at 38 µM (top of the series). The procedure, abridged:
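Cells are seeded overnight, exposed to compound titrations and an EC50 level of EGF for 5 hours at 37 °C, then loaded with CCF4 dye for 2.5 hours. Beta-lactamase activity under the AP-1 element is read as a blue/green ratio.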

Test [12] can be described thus: NFAT Signaling Pathway (AID 444; active = well fitted curve in either direction with a large enough effect, not every such curve was filed as active;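 also: carbachol stimulus at about its EC50 of 1 µM final; % is scaled to controls: 0 for no effect and ±100 for the full control effect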). The following applies: Jurkat NFAT-bla M1, carbachol, beta-lactamase ratio, 5 h; at 38 µM (top of the series). In a few lines: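 Jurkat cells carrying an NFAT-driven β-lactamase reporter and co-transfected muscarinic M1 receptor were treated with compound plus carbachol (1 uM final, an EC50 level) for 5 h at 37 °C. CCF4 loading followed for 1 h at RT; 460/530 nm ratio gave %activity.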

Test [13] is described as follows: Stat Signaling Pathway (AID 446; active = well fitted curve in either direction with a large enough effect, not every such curve was filed as active). The conditions noted are these: ME-180 (cervical carcinoma) SIE beta-lactamase reporter, IL-6 stimulated, 5 h; at 38 µM (top of the series). In a few lines:
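ME-180 cells carrying a SIE-driven beta-lactamase reporter are stimulated with 40 pM IL-6 for 5 h at 37C in the presence of compound. The 460/530 nm FRET substrate ratio is read after 2.5 h at RT. Data are normalised to 300 pM IL-6 and to 125 nM JAK inhibitor controls.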

Test [14] addresses Guanine nucleotide-binding protein G(i) subunit alpha-1 (Homo sapiens) (UniProt P63096). In words: qHTS Assay for Inhibitors of RGS12 GoLoco Motif Activity (Green Fluorophore) (AID 879).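 Also: 0% = labeled peptide with Gαi1 and full inhibition = labeled peptide alone without protein; negative values mean loss of peptide binding seen as reduced polarization.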 In a few lines: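 Fluorescence polarization assay: 50 nM Gαi1 with 10 nM FITC-labeled RGS12 GoLoco peptide in 10 mM Tris pH 7.5, 150 mM NaCl, 0.1 mM GDP, 0.05% NP40, 10 min at room temperature with compound.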

The target of test [15] is Cytochrome P450 2C19 (Homo sapiens) (UniProt P33261). In words: qHTS Assay for Inhibitors and Substrates of Cytochrome P450 2C19 (AID 899). Also: potency is read from the fitted curve at half-maximal effect; nearly all actives have a fitted effect of over 60% in size. The procedure, abridged:
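Human CYP2C19 (5nM) with Luciferin-H EGE at 10uM (its KM) in 50mM KPO4 was preincubated with compound for 10 min at 37C. NADPH regeneration started a 60 min 37C reaction. Luciferin was read by luminescence, normalized to 57uM ketoconazole.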

The nature of test [16]: qHTS Assay for Identification of Small Molecule Agonists for Thrombopoietin (TPO) Signaling Pathway (AID 917). Also: % is scaled to controls: 0 for no effect and ±100 for the full control effect. In a few lines:
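Activators of TPO signaling were sought in murine Ba/F3 cells transfected with the human receptor, using a luciferase gene driven by the Glycoprotein IIb promoter; 24-hr compound exposure at 37 C alongside 26 pM TPO, in IL-3-free medium.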

Test [17] addresses Pyruvate kinase (Leishmania mexicana) (UniProt Q27686). As to the kind of experiment: qHTS Validation Assay for Inhibitors of Leishmania Mexicana Pyruvate Kinase (AID 945).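 Also: 0% = DMSO only neutral control wells.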 The procedure, abridged: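 Eight-point qHTS titrations; enzyme 0.2 nM LmPYK (E451W mutant); substrates 0.5 mM PEP, 0.1 mM ADP; 7 mM MgCl2; 1 h room temperature; PKLight luminescence normalized to neutral control.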

Test [18] deals with Cytochrome P450 1A2 (Homo sapiens) (UniProt P05177). In words: p450-cyp1a2 (AID 410; calls by dose curve; also: potency is read from the fitted curve at half-maximal effect). The procedure, abridged:
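Luminescent readout of luciferin formed from Luciferin-ME by human CYP1A2; data normalized against complete inhibition by 57 uM furafylline. Enzyme 20nM, substrate 100uM at Km, 100mM KPO4 buffer, 60 min reaction at room temperature.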

Setting [19] is: measured here: cell count channel max response.
[20] abbreviates: measured here: lipid channel max response.

“And” between values parts separate entries of the source, which are not always exact repeats. Equal values may be shown once. Results filed as inconclusive are left out. The source made the active and inactive calls. Unless noted, calls follow the shape of the dose curve; as a rule, active = well fitted curve in the direction sought with a large enough effect; inconclusive = small, poorly fitted or top-dose-only effect, or another doubt; inactive = no such curve, though single readings can be large; an effect the other way counts as inactive or inconclusive. Residues, ends and D or L forms follow the SMILES beside them. A value given as a limit tells only on which side of the number the result lay.

Chain of Glucocorticoid receptor (Homo sapiens) (P04150 whole entry, looked up): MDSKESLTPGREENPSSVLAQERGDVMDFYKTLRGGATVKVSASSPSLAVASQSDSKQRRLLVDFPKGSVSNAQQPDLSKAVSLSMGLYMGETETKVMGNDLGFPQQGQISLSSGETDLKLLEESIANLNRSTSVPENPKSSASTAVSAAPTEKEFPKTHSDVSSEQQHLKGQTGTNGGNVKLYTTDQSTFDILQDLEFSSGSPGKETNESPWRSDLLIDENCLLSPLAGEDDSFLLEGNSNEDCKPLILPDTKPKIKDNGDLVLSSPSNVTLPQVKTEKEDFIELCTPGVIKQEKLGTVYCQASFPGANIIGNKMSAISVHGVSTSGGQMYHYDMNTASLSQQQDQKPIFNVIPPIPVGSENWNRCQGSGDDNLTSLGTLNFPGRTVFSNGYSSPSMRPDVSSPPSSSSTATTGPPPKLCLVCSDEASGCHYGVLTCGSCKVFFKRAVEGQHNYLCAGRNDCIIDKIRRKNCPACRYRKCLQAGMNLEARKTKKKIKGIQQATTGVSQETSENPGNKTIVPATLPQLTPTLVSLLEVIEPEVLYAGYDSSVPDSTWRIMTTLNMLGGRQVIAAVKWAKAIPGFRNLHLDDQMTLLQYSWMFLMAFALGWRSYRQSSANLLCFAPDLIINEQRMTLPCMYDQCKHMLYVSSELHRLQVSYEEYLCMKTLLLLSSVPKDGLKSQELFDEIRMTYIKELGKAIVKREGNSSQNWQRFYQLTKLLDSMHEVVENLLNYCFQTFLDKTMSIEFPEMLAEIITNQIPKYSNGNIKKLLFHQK
Chain of Cytochrome P450 3A4 (Homo sapiens) (P08684 whole entry, looked up): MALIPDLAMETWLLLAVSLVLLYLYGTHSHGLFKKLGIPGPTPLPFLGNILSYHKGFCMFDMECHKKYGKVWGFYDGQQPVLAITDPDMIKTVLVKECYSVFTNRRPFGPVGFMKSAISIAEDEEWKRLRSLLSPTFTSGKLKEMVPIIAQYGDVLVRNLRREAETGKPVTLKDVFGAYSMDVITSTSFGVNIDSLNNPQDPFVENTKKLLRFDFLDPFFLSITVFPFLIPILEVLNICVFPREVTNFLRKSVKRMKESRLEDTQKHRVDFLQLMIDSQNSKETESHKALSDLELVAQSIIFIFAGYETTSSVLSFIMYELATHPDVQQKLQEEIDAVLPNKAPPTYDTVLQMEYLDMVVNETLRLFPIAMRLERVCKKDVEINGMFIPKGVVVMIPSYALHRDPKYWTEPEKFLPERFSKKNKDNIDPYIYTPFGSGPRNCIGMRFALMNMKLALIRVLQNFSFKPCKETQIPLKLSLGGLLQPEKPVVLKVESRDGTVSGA
Chain of Cytochrome P450 2C19 (Homo sapiens) (P33261 whole entry, looked up): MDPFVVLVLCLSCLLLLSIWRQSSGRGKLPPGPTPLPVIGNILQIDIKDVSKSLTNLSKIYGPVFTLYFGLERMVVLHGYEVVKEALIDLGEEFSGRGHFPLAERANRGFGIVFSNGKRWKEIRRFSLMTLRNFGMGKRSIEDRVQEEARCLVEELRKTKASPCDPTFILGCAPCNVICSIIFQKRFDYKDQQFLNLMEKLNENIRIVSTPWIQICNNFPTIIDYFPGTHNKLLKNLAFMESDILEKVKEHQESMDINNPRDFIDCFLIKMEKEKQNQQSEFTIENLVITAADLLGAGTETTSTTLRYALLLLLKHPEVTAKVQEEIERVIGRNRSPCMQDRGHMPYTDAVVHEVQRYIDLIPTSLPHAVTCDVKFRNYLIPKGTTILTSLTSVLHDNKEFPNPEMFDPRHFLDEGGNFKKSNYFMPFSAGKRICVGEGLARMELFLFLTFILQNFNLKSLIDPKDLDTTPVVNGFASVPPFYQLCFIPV
Chain of DNA dC->dU-editing enzyme APOBEC-3G (Homo sapiens) (Q9HC16 whole entry, looked up): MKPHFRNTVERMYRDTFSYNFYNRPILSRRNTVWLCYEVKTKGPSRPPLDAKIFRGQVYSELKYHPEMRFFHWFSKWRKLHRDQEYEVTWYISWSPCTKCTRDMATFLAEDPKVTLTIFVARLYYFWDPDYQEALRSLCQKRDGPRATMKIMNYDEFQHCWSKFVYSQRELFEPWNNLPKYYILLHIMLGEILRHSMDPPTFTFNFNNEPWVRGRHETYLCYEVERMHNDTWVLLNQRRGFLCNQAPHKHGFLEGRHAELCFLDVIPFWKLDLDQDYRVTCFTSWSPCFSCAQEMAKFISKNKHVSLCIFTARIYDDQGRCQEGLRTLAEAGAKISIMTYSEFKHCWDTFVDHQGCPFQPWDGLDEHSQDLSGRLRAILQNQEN
Chain of 3',5'-cyclic-AMP phosphodiesterase 4B (Homo sapiens) (Q07343 whole entry, looked up): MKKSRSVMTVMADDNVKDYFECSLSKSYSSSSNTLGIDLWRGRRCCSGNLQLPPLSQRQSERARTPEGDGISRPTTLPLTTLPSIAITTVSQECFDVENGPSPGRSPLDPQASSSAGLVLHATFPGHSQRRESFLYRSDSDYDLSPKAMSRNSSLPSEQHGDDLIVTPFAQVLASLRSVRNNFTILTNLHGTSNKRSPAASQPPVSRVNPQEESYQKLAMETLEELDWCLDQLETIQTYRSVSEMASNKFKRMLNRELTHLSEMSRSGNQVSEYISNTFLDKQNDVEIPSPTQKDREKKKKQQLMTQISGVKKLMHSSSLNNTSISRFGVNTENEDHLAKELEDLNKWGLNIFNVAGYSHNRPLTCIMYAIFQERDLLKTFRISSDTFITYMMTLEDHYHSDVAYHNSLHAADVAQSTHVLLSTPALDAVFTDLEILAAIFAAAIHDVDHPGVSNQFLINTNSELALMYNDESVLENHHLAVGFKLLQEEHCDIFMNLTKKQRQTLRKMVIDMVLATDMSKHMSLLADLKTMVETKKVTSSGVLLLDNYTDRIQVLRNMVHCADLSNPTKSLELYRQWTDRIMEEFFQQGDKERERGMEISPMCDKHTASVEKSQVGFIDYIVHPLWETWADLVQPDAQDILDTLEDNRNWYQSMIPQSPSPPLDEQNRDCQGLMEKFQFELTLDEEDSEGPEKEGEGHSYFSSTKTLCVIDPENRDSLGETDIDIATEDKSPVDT
Chain of Ubiquitin carboxyl-terminal hydrolase 1 (Homo sapiens) (O94782 whole entry, looked up): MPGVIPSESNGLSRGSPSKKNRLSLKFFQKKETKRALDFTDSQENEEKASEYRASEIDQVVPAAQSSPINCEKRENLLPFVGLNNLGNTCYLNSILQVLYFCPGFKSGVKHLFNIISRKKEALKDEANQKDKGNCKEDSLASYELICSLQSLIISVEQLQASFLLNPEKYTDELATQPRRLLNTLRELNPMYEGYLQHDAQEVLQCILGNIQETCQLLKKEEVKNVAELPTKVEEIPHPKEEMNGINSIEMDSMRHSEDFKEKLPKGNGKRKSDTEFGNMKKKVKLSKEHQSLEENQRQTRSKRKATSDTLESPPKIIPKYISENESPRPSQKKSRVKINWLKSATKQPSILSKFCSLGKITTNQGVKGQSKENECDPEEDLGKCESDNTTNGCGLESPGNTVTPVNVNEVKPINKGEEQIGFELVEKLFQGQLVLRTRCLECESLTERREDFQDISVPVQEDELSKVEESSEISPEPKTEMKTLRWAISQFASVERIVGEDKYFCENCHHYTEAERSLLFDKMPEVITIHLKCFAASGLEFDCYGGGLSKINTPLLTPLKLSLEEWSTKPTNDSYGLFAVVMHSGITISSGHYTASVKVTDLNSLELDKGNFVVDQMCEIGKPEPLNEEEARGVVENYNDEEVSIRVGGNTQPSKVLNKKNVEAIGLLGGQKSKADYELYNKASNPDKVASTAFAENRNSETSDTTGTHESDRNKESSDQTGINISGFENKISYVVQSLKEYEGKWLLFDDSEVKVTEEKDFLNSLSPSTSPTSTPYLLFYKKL
Chain of Guanine nucleotide-binding protein G(i) subunit alpha-1 (Homo sapiens) (P63096 whole entry, looked up): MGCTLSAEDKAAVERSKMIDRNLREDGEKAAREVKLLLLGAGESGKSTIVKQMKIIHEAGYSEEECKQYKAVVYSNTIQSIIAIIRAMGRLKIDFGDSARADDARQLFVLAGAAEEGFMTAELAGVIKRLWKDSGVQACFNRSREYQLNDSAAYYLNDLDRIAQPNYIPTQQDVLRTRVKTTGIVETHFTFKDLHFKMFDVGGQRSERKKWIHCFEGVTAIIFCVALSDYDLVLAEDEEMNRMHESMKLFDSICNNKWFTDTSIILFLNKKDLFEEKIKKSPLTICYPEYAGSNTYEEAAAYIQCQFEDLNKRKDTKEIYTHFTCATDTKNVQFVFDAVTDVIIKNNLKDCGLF
Chain of Cytochrome P450 1A2 (Homo sapiens) (P05177 whole entry, looked up): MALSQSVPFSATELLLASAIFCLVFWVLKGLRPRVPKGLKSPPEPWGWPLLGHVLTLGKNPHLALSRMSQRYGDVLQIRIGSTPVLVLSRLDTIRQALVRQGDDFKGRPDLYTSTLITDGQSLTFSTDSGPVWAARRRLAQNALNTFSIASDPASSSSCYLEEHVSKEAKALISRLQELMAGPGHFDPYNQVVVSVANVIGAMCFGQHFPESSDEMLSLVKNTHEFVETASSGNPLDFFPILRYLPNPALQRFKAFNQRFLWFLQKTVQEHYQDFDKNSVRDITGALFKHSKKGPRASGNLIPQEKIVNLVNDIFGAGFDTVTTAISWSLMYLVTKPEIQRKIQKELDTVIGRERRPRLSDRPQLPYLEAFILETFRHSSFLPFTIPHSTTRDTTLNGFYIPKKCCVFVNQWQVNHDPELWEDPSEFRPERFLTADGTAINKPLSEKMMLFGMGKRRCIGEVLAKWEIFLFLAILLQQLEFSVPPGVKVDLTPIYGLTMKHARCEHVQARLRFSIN

For `CNC(=O)[C@H]1O[C@@H](n2cnc3c(NCc4cccc(I)c4)nc(Cl)nc32)[C@H](O)[C@@H]1O`, the Potency entry in test [1] and in test [2] was “inactive” in each case.
Turning to `O[C@@H](c1ccccc1)C1CCN(CCc2ccccc2)CC1`, the results for the Potency in test [3], in [4] and in [6] were > 46 µM (inactive), > 46 µM (inactive) and 15.8 µM (active), respectively. For the same compound, the Potency entry in test [5], in test [8], in test [1] and in test [2] was “inactive” in each case. Moreover, the activity change, negative = inhibition in test [7] was 3% (inactive). The max response in test [7] (setting [19]) amounted to 5.72%; in test [7] (setting [20]), 10.3%.
Take `CCCCC/C=C\C/C=C\C/C=C\C/C=C\CCCC(=O)O`: the Potency entry in test [6] is “inactive”. Besides, the activity change, negative = inhibition in test [1] is 3.96% [at 6.83 µM] (inactive); in test [2], 40.9% [at 3.88 µM] (inactive).
With `NC(N)=NCCC[C@@H](N)C(=O)O`, the activity change, negative = inhibition in test [7] was -2.14% (inactive). For the same compound, the max response in test [7] (setting [19]) is -17.8%; in test [7] (setting [20]), -21.4%. In addition, the Potency entry in test [9], in test [8], in [1] and in test [2] was “inactive” each time.
As to `COC(=O)[C@H]1[C@@H]2C[C@H]3c4[nH]c5ccccc5c4CCN3C[C@@H]2CC[C@@H]1O`, the Potency entry in test [5], in test [10], in test [9], in test [8], in test [1] and in test [2] was “inactive” each time. Moreover, the activity change, negative = inhibition in test [7] was 4.47% (inactive). The figures for the max response in [7] (setting [19]) and in [7] (setting [20]) were -3.24% and 4.05%, respectively.
On to `COC(=O)C1=C(C)NC(C)=C([N+](=O)[O-])[C@H]1c1ccccc1C(F)(F)F`, for which the activity change, negative = inhibition in test [11] was -27.8% (inactive); in [12], -15.3% (inactive). In addition, the activity, negative = inhibition in [13] was 13.2% (inactive). Further, the Potency in test [3] was > 46 µM (inactive); in test [4] it was > 46 µM (inactive); in test [15], 1.26 µM (active) and 158 nM (active). In addition, the Potency result in [5], in [10], in test [6], in test [16], in [17] and in [8] was “inactive” in each case. Further, the Potency result in [1] and in [2] was “inactive” throughout. For the same compound, in test [14], the call was inactive.
As to `COc1ccc2[nH]c(-c3ccccc3)c(CCNC(C)=O)c2c1`, the Potency in [18] is 1.26 µM (active); in [3] it was > 46 µM (inactive); in [4], > 46 µM (inactive); in [15], 7.94 µM (active). Moreover, the Potency entry in test [5], in test [10], in test [8], in test [1] and in [2] was “inactive” in each case.
In the case of `CC(=O)NCC(=O)N[C@H](CCC(=O)O)C(=O)O` (HELM PEPTIDE1{[ac].G.[dE]}$$$$V2.0), the Potency in test [3] and in test [4] was > 46 µM (inactive) in each case. Besides, the Potency result in test [5], in test [10], in test [8], in test [1] and in test [2] was “inactive” each time. The activity change, negative = inhibition in test [7] was 3.36% (inactive). The figures for the max response in test [7] (setting [19]) and in test [7] (setting [20]) were 6.18% and 9.84%, respectively.
